Measured values from PubChem BioAssay.
The source made the active and inactive calls. No rule for the calls is given here.

Assay: modulation of C. elegans fzo-1 (AID 1259413);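 also: fzo-1 mutant C. elegans worms in liquid wells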
Conditions: C. elegans fzo-1 modulator screen, mean read-out; stronger effect = higher value

Compound | mean signal
CN(C)CCCSc1ccccc1NC(=O)/C=C/c1ccccc1 | 241 (inactive)
CN(C)CC/C=C1/c2ccccc2COc2ccc(CC(=O)O)cc21 | 251 (inactive)
CCOC(=O)[C@H](CCc1ccccc1)N[C@@H](C)C(=O)N1[C@H](C(=O)O)C[C@@H]2CCC[C@@H]21 | 226 (inactive)
O=C1CCc2ccc(OCCCCN3CCN(c4cccc(Cl)c4Cl)CC3)cc2N1 | 231 (inactive)
CN(CCCN1c2ccccc2CCc2ccccc21)CC(=O)c1ccc(Cl)cc1 | 194 (inactive)
Cc1ccsc1C(=CCCN1CCC[C@@H](C(=O)O)C1)c1sccc1C | 213 (inactive)
CC(c1cc2ccccc2s1)N(O)C(N)=O (stereo not given) | 255 (inactive)
CN1CCN(CCCN2c3ccccc3Sc3ccc(Cl)cc32)CC1 | 253 (inactive)
NS(=O)(=O)Cc1noc2ccccc12 | 260 (inactive)
Cn1c(NCCN(CCO)CCCc2ccc([N+](=O)[O-])cc2)cc(=O)n(C)c1=O | 242 (inactive)
Cc1ncc([N+](=O)[O-])n1CCO | 239 (inactive)
Clc1ccc2nsnc2c1NC1=NCCN1 | 249 (inactive)
Cc1cn([C@H]2C=C[C@@H](CO)O2)c(=O)[nH]c1=O | 233 (inactive)
COc1cc(C(=O)NS(=O)(=O)c2ccccc2C)ccc1Cc1cn(C)c2ccc(NC(=O)OC3CCCC3)cc12 | 223 (inactive)
Brc1c(NC2=NCCN2)ccc2nccnc12 | 249 (inactive)
CN1[C@@H]2CC[C@H]1CC(OC(=O)c1c[nH]c3ccccc13)C2 (stereo not given in full) | 271 (inactive)
NC(=O)OCC(COC(N)=O)c1ccccc1 | 234 (inactive)
COc1cccc2c1C(=O)c1c(O)c3c(c(O)c1C2=O)C[C@@](O)(C(=O)CO)C[C@@H]3O[C@H]1C[C@H](N)[C@H](O)[C@H](C)O1 | 234 (inactive)
CC(=O)Oc1ccccc1C(=O)Nc1ncc([N+](=O)[O-])s1 | 256 (inactive)
CC(Cc1ccccc1)(NC(=O)CN)c1ccccc1 (stereo not given) | 268 (inactive)

Compound | mean signal
CN(C/C=C/C#CC(C)(C)C)Cc1cccc2ccccc12 | 221 (inactive)
CC(C)c1nc(CN(C)C(=O)N[C@H](C(=O)N[C@@H](Cc2ccccc2)C[C@H](O)[C@H](Cc2ccccc2)NC(=O)OCc2cncs2)C(C)C)cs1 | 246 (inactive)
Cc1nc2ccc(CN(C)c3ccc(C(=O)N[C@@H](CCC(=O)O)C(=O)O)s3)cc2c(=O)[nH]1 | 269 (inactive)
O=C1CC2(CCCC2)CC(=O)N1CCNCC1COc2ccccc2O1 (stereo not given) | 200 (inactive)
CCN1CCC[C@H]1CNC(=O)c1cc(S(N)(=O)=O)ccc1OC | 274 (inactive)
O=C(c1ccc(F)cc1)C1CCN(CCn2c(=S)[nH]c3ccccc3c2=O)CC1 | 246 (inactive)
COc1cc2nc(N3CCN(C(=O)C4COc5ccccc5O4)CC3)nc(N)c2cc1OC (stereo not given) | 219 (inactive)
CCN1CCC[C@H]1CNC(=O)c1c(O)c(Cl)cc(Cl)c1OC | 227 (inactive)
Nc1ccn([C@H]2CC[C@@H](CO)O2)c(=O)n1 | 305 (inactive)
NC1CCN(c2cccc(Cl)n2)CC1 | 216 (inactive)
Cc1nc2n(c(=O)c1CCN1CCC(c3noc4cc(F)ccc34)CC1)CCCC2 | 241 (inactive)
CNCCCCOc1ccccc1Cc1ccccc1 | 234 (inactive)
C[C@@H]1CN(CCCn2c3ccccc3c3ccccc32)C[C@H](C)N1 | 203 (inactive)
COc1cc(-c2ccc(=O)[nH]n2)ccc1OC(F)F | 244 (inactive)
Nc1nc(F)nc2c1ncn2[C@@H]1O[C@H](CO)[C@@H](O)[C@@H]1O | 243 (inactive)
O=C1N(c2ccccc2)c2ccccc2C1(Cc1ccncc1)Cc1ccncc1 | 247 (inactive)
CC(=O)[C@]1(O)Cc2c(O)c3c(c(O)c2[C@@H](O[C@H]2C[C@H](N)[C@H](O)[C@H](C)O2)C1)C(=O)c1ccccc1C3=O | 267 (inactive)
CN(CCOc1ccc(NS(C)(=O)=O)cc1)CCc1ccc(NS(C)(=O)=O)cc1 | 278 (inactive)
CCN(CC)CC1CCCCN1CC(=O)N1c2ccccc2C(=O)Nc2cccnc21 (stereo not given) | 227 (inactive)
Cc1ccnc2c1NC(=O)c1cccnc1N2C1CC1 | 208 (inactive)
